Our source for the binding signal values is paper PMC7862700, “An all-to-all approach to the identification of sequence-specific readers for epigenetic DNA modifications on cytosine”.

Common to all, as to assay: DAPPL (digital affinity profiling via proximity ligation, sequencing); 10 mM Tris-HCl pH 7.5, 50 mM NaCl, 1 mM DTT, 4% glycerol, room temperature, 30 min; GST-TFs on glutathione beads, 16-mer random dsDNA library, 0.1% formaldehyde crosslink after washing; high values mean tight binding
One test addresses T1, FLI1 (Homo sapiens, UniProt Q01543 1-452).
T1 sequence: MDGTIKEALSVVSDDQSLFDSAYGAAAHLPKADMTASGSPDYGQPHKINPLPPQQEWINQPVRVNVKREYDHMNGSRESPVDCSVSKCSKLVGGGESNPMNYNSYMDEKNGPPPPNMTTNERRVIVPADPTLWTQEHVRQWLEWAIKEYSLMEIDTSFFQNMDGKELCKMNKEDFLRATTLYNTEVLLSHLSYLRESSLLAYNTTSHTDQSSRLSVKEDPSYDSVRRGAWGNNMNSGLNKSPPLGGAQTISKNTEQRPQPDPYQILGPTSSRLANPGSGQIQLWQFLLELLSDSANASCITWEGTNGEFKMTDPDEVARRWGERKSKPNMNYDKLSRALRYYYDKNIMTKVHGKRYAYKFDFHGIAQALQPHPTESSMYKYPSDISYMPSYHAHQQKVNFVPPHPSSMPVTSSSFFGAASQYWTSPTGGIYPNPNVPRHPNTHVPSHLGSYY
The note with it: protein: recombinant; tags: N-terminal GST; dsDNA, one strand shown. In a few lines: (§1)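 The binding signal reported is, for every hexamer, its read frequency for a factor over its read frequency for the tag-only sample. Reads came from pools of yeast-expressed, GST-fused human transcription factors on glutathione beads, barcoded with DNA and mixed with that sample, which were incubated with 200 nmole of a random double-stranded 16-mer DNA library in Tris/NaCl/DTT/glycerol buffer at room temperature for 30 min. After washing, the pools were crosslinked with 0.1% formaldehyde, proximity-ligated with BsaI/T4 ligase for 1 h at 37 °C, PCR-amplified and sequenced on an Illumina NextSeq500.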

The target of another test is T2, ELK1 (Homo sapiens, UniProt P19419 1-428).
T2 sequence: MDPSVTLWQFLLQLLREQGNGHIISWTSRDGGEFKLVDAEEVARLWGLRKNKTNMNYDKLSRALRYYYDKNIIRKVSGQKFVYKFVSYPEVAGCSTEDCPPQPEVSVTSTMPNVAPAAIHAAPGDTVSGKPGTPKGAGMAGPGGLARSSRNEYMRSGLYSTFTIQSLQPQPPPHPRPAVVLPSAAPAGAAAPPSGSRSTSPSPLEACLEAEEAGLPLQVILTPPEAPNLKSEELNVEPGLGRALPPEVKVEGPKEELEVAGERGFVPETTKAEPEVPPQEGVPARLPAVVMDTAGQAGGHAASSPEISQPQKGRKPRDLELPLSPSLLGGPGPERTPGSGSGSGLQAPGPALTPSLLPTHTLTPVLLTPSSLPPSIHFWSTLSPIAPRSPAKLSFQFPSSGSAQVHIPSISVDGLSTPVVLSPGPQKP
The note with it: protein: recombinant; tags: N-terminal GST; dsDNA, one strand shown. An outline of the steps:
as §1

The target of the next test is T3, GABPA (Homo sapiens, UniProt Q06546 1-454).
T3 sequence: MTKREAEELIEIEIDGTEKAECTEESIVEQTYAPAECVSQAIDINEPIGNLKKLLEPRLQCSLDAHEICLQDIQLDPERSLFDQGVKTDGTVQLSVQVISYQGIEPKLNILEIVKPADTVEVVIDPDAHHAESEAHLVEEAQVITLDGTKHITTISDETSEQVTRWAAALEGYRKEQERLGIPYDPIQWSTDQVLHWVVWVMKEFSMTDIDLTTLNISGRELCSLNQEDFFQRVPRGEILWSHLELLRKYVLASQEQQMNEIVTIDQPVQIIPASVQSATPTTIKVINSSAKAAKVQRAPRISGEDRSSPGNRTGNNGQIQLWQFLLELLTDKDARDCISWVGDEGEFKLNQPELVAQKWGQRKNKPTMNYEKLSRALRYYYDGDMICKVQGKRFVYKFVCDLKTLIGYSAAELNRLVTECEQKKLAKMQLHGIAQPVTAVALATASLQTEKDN
The note with it: protein: recombinant; tags: N-terminal GST; dsDNA, one strand shown. In a few lines:
as §1

The next test has as its target T4, ERG (Homo sapiens, UniProt P11308 1-479).
T4 sequence: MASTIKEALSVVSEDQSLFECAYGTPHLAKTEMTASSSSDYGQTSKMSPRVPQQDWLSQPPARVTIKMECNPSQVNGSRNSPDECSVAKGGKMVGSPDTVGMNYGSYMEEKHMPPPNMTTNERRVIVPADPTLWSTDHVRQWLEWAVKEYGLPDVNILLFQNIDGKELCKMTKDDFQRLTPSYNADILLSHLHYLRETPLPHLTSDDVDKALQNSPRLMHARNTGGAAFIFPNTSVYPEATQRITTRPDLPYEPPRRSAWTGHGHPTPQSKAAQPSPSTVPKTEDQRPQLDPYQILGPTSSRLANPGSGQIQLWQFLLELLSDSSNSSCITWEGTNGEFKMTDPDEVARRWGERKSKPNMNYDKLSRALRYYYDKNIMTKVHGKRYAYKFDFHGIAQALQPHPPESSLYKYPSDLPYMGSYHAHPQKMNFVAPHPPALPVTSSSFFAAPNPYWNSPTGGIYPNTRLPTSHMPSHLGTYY
To be noted: protein: recombinant; tags: N-terminal GST; dsDNA, one strand shown. In a few lines: as §1

Another test deals with ELF1 (Homo sapiens, UniProt P32519 1-619). The note with it: protein: recombinant; tags: N-terminal GST; dsDNA, one strand shown. An outline of the steps:
as §1

The target of a further test is T5, EHF (Homo sapiens, UniProt Q9NZC4 1-300).
T5 sequence: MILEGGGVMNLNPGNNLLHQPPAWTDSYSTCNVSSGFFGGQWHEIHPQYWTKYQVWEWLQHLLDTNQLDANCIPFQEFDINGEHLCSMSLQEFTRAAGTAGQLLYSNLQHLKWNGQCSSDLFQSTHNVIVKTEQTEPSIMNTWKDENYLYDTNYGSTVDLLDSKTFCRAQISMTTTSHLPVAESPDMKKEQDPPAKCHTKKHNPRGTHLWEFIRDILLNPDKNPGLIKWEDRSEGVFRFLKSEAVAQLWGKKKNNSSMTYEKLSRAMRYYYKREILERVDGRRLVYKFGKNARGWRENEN
The note with it: protein: recombinant; tags: N-terminal GST; dsDNA, one strand shown. In a few lines:
as §1

For the next test, the target named is SPI1 (Homo sapiens, UniProt P17947 1-270). To be noted: protein: recombinant; tags: N-terminal GST; dsDNA, one strand shown. In a few lines: as §1
Another test deals with SPIB (Homo sapiens, UniProt Q01892 1-262). To be noted: protein: recombinant; tags: N-terminal GST; dsDNA, one strand shown. In a few lines:
as §1

For another test, the target named is T6, ELK3 (Homo sapiens, UniProt P41970 1-407).
T6 sequence: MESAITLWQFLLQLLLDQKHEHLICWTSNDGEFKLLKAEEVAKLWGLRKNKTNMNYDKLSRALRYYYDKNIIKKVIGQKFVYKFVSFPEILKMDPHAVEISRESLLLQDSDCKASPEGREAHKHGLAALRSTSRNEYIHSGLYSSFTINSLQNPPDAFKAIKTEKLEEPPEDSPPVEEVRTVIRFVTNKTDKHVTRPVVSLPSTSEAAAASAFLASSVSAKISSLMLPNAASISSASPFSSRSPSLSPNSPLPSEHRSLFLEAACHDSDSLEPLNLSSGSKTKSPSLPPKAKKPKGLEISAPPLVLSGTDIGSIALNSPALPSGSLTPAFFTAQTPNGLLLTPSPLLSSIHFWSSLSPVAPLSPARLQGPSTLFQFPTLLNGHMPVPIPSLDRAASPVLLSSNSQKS
The note with it: protein: recombinant; tags: N-terminal GST; dsDNA, one strand shown. An outline of the steps:
as §1

For a further test, the target named is T7, FEV (Homo sapiens, UniProt Q99581 1-238).
T7 sequence: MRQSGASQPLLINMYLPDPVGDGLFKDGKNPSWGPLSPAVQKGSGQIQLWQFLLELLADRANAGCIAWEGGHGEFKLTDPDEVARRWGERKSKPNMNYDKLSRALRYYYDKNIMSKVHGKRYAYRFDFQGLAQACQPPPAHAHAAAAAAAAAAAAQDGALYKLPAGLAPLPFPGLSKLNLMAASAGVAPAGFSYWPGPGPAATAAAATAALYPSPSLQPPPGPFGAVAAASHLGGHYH
To be noted: protein: recombinant; tags: N-terminal GST; dsDNA, one strand shown. An outline of the steps:
as §1

Another test addresses ETV5 (Homo sapiens, UniProt P41161 1-510). The note with it: protein: recombinant; tags: N-terminal GST; dsDNA, one strand shown. An outline of the steps: as §1
The target of a further test is HSF1 (Homo sapiens, UniProt Q00613 1-529). To be noted: protein: recombinant; tags: N-terminal GST; chain copies: 3; dsDNA, one strand shown. In a few lines:
as §1

The next test has as its target T8, SPIC (Homo sapiens, UniProt Q8N5J4 1-248).
T8 sequence: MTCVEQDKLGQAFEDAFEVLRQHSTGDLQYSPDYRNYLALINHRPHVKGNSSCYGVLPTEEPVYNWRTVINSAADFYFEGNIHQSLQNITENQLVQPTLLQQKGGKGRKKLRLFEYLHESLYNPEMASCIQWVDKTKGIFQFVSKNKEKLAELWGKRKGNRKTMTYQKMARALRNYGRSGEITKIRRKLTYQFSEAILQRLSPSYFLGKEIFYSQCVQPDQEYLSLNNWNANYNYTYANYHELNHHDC
To be noted: protein: recombinant; tags: N-terminal GST; dsDNA, one strand shown. In a few lines:
as §1

For a further test, the target named is ELF4 (Homo sapiens, UniProt Q99607 1-663). To be noted: protein: recombinant; tags: N-terminal GST; dsDNA, one strand shown. An outline of the steps: as §1
In the next test the target is T9, ELK4 (Homo sapiens, UniProt P28324-2 1-405).
T9 sequence: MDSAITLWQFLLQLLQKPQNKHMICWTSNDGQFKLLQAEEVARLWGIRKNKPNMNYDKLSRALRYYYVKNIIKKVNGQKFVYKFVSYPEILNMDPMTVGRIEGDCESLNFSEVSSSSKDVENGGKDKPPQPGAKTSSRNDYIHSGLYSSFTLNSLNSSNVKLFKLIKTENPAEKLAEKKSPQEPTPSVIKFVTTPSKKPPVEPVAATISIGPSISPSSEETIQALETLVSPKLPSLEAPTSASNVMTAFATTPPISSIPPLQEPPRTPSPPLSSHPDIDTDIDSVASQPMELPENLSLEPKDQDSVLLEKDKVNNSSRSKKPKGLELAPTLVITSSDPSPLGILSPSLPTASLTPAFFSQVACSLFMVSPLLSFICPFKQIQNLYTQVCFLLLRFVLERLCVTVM
To be noted: protein: recombinant; tags: N-terminal GST; dsDNA, one strand shown. In a few lines:
as §1

Another test deals with T10, ETV2 (Homo sapiens, UniProt O00321 1-342).
T10 sequence: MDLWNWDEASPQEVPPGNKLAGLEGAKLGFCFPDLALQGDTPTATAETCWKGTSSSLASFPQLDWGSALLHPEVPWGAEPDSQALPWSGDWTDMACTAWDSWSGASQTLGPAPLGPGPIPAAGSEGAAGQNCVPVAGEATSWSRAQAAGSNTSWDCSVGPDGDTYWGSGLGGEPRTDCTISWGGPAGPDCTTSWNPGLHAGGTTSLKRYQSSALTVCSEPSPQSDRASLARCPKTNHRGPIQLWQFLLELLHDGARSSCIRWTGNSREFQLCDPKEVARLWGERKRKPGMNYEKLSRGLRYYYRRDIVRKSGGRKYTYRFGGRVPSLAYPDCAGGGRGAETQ
The note with it: protein: recombinant; tags: N-terminal GST; dsDNA, one strand shown. An outline of the steps:
as §1

For another test, the target named is T11, ELF3 (Homo sapiens, UniProt P78545 1-371).
T11 sequence: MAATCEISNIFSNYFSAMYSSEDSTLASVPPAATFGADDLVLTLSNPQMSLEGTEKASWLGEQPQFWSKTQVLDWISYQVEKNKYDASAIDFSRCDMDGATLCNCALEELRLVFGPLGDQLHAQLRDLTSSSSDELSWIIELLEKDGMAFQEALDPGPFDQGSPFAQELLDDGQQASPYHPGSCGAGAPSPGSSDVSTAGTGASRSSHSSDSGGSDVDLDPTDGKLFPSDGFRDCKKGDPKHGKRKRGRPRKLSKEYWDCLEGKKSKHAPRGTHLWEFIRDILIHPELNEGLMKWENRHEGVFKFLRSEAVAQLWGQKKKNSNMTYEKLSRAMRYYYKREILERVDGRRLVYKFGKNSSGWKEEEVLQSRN
To be noted: protein: recombinant; tags: N-terminal GST; dsDNA, one strand shown. An outline of the steps: as §1

A further test has as its target CRX (Homo sapiens, UniProt O43186 1-299). The note with it: protein: recombinant; tags: N-terminal GST; dsDNA, one strand shown. In a few lines:
as §1

In a further test the target is ETV1 (Homo sapiens, UniProt P50549 1-477). The note with it: protein: recombinant; tags: N-terminal GST; dsDNA, one strand shown. In a few lines: as §1
Chain of ETV1 (P50549 whole entry): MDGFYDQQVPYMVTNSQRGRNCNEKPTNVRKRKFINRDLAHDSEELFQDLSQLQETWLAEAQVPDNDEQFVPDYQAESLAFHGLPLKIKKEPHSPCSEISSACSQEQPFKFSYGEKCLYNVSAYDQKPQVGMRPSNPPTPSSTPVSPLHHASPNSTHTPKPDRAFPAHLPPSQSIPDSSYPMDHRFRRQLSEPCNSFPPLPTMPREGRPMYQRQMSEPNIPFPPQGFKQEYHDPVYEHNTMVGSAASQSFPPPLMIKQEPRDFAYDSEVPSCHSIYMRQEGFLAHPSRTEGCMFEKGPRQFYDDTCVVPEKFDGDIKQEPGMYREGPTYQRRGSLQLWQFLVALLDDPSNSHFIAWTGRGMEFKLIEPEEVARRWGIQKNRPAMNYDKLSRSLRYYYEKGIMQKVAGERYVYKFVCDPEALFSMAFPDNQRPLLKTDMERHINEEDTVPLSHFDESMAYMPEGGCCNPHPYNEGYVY

Chain of ETV5 (P41161 whole entry): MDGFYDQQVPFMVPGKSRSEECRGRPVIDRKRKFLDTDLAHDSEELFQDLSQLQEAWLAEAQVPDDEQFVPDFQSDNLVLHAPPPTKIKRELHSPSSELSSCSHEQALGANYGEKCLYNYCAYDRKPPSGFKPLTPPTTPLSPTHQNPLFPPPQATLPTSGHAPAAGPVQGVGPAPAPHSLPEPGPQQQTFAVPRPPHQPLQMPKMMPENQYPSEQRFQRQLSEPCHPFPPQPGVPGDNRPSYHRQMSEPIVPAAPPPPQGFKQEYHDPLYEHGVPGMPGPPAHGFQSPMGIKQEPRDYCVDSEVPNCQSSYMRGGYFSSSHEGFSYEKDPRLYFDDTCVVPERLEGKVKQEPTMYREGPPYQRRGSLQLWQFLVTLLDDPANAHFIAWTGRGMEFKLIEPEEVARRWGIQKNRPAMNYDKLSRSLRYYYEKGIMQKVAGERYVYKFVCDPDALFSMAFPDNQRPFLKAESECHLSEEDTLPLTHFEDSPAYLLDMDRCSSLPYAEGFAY
Chain of SPIB (Q01892 whole entry): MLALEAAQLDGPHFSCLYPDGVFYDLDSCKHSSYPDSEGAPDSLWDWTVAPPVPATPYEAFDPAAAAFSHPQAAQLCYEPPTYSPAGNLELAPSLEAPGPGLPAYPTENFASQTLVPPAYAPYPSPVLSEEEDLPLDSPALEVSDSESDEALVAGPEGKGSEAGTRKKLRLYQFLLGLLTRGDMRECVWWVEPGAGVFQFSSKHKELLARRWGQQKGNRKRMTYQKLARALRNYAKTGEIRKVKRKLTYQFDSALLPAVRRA
Chain of ELF4 (Q99607 whole entry): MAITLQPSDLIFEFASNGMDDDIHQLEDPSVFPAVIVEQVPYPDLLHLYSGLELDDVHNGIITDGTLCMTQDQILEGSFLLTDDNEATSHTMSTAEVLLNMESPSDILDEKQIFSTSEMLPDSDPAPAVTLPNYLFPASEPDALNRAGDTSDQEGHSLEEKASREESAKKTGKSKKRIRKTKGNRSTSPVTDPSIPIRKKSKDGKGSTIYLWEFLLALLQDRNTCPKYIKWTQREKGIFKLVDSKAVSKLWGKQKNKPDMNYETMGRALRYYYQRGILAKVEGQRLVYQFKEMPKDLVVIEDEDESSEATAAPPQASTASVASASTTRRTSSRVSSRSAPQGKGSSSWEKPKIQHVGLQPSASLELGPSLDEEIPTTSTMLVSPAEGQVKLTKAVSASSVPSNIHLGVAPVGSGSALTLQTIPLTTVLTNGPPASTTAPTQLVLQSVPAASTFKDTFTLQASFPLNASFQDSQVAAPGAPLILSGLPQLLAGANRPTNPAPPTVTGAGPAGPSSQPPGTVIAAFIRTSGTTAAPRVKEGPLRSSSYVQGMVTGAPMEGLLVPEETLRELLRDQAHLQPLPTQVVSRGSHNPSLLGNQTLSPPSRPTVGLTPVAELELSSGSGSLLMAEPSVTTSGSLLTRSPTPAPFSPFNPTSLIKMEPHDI
Chain of CRX (O43186 whole entry): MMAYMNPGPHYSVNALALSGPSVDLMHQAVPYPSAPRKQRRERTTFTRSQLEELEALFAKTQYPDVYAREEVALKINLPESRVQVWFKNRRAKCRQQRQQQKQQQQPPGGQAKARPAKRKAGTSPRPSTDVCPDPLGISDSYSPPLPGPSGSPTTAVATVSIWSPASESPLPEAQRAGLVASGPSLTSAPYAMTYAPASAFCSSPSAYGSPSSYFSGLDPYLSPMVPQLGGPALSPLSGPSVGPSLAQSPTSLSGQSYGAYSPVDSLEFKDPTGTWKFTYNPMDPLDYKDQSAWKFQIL
Chain of HSF1 (Q00613 whole entry): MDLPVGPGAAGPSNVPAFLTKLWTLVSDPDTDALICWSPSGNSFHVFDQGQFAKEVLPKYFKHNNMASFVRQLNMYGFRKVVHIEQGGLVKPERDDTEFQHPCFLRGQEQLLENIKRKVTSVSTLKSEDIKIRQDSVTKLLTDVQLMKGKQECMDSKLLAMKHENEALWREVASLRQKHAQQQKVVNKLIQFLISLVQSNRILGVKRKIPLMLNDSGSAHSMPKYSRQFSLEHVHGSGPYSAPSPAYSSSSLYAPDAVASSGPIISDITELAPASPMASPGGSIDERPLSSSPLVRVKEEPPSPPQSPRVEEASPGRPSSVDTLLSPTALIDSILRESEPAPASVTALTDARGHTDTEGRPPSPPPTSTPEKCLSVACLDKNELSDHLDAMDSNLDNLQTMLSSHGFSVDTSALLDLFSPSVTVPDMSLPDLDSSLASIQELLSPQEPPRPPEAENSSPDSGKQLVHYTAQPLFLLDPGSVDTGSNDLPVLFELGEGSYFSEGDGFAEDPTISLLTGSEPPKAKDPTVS
Chain of ELF1 (P32519 whole entry): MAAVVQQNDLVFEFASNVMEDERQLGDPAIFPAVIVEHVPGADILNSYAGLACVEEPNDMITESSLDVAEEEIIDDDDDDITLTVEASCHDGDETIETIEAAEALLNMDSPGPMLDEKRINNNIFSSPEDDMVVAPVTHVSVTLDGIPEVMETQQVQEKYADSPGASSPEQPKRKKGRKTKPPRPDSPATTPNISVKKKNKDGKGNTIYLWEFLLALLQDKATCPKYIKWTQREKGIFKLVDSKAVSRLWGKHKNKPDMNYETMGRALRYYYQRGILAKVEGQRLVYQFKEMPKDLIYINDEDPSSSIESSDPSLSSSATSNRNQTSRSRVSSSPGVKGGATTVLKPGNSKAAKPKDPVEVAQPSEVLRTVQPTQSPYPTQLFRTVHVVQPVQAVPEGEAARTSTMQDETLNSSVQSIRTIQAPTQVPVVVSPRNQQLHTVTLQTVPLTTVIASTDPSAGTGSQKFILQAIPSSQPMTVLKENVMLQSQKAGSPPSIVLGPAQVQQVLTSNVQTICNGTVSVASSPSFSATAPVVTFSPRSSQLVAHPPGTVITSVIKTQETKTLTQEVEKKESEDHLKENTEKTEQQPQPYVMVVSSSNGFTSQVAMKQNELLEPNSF

Regarding TAGGGT, the binding signal was 1.04 fold enrichment (6-mer frequency, TF over GST control) with FLI1; 1.03 fold enrichment (6-mer frequency, TF over GST control) with ELK1; 1.11 fold enrichment (6-mer frequency, TF over GST control) with GABPA; 1.03 fold enrichment (6-mer frequency, TF over GST control) with ERG; 1.16 fold enrichment (6-mer frequency, TF over GST control) in the test with ELF1; 1.09 fold enrichment (6-mer frequency, TF over GST control) with EHF. The binding signal is 1.13 fold enrichment (6-mer frequency, TF over GST control) with SPI1; 1.1 fold enrichment (6-mer frequency, TF over GST control) with SPIB; 1.04 fold enrichment (6-mer frequency, TF over GST control) in the test with ELK3; 1.07 fold enrichment (6-mer frequency, TF over GST control) with FEV; 1.08 fold enrichment (6-mer frequency, TF over GST control) with ETV5; 1.06 fold enrichment (6-mer frequency, TF over GST control) with HSF1. In addition, the binding signal in the test with SPIC is 1.11 fold enrichment (6-mer frequency, TF over GST control); with ELF4, 1.09 fold enrichment (6-mer frequency, TF over GST control); in the test with ELK4 it was 1.22 fold enrichment (6-mer frequency, TF over GST control); with ETV2 it was 1.16 fold enrichment (6-mer frequency, TF over GST control); with ELF3, 1.1 fold enrichment (6-mer frequency, TF over GST control); with CRX it was 1.2 fold enrichment (6-mer frequency, TF over GST control). Also, the binding signal with ETV1 is 1.01 fold enrichment (6-mer frequency, TF over GST control).
